Assay outcomes deposited in PubChem by several laboratories.
A selection: hits, their analogues and other compounds. The true share with any hit is near 3.6%.
ERa SRC1 pot – enhances coactivator binding to human estrogen receptor alpha | TR-FRET ERalpha-LBD/SRC-Cy5 coactivator binding, 2 h; 100 = basal binding, no effect | coactivator binding (% of control), % at 25.6 µM | 86,000 tested, 1.3% active | AID 639; in the data active = activity above about 200%;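 also: binding measured in presence of low estradiol as agonist stimulus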
Target sequence (P03372 whole entry, looked up, the tested form may be a part): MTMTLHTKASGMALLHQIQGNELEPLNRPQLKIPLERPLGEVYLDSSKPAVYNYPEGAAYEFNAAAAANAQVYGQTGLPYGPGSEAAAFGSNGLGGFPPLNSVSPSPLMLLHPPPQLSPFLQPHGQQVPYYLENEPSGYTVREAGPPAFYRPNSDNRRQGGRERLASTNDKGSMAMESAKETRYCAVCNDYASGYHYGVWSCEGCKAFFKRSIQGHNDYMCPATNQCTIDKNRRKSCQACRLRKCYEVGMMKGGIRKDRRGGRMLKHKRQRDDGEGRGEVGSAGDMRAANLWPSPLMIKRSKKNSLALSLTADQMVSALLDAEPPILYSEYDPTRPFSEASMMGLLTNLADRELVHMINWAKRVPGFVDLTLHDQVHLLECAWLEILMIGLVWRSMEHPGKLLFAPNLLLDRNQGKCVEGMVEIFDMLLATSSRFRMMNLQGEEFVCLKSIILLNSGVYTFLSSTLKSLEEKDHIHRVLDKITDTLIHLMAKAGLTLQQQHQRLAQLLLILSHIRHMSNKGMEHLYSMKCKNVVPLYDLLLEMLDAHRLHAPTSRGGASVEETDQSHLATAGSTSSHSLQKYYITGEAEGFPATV
HUVEC tox IL1B – toxic to HUVEC cells under IL-1B stimulation; AID 845; 94,000 tested, 0.41% active; HUVEC cell count loss, Hoechst imaging, IL-1B stimulated; cell count reduction, % at 2 µM;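 active = cell count reduction more than 3 SD above the screen-wide mean, cut at about 70% in these data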
ERb coact inh – blocks coactivator binding to human estrogen receptor beta; 86,000 tested, 1.3% active; TR-FRET ER-beta LBD / SRC1-Cy5 peptide binding; receptor agonist-loaded with 1 µM estradiol; AID 633; inhibition, % at 25.6 µM;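 active = compounds whose percent inhibition of the receptor-coactivator binding signal exceeds about 50% in the single-dose screen, limit read from the data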
NFkB transloc inh – blocks IL-1B driven NFkB nuclear translocation in HUVEC cells. inhibition, % at 2 µM. HUVEC IL-1B NFkB p65 nuclear translocation imaging. 94,000 tested, 0.43% active;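 active = inhibition above about 30% together with a positive call from visual inspection of the well image, limit read from the data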;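 also: nuclear over cytoplasmic p65 intensity ratio measured by imaging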
ERa coact inh – ER-alpha (human) coactivator binding inhibition; P03372; TR-FRET ER-alpha LBD / SRC-1 peptide, estradiol-bound; inhibition, % at 25.6 µM; 86,000 tested, 1.7% active; AID 629; in the data active = inhibition above about 50%
NFkB transloc pot – enhances IL-1B driven NFkB nuclear translocation; HUVEC IL-1B NFkB p65 nuclear translocation imaging; 94,000 tested, 0.3% active; activation, % at 2 µM;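 active = activation above 40%, about the mean plus 3 SD, also judged a hit on visual image review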;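 also: percent activation is computed from the nuclear over cytoplasmic p65 intensity ratio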
Numbers stand for hits; . = inactive; / = not tested or not shown; [ ] = another dose, or the depositor's remark.

SMILES	ERa SRC1 pot	HUVEC tox IL1B	ERb coact inh	NFkB transloc inh	ERa coact inh	NFkB transloc pot
c1ccc(-c2noc(-c3ccc4ccccc4c3)n2)nc1	.	/	.	/	.	/
O=C(CC(C(=O)N1CCc2ccccc21)n1ccnc1)N1CCc2ccccc2C1 (stereo unspecified)	.	.	.	.	.	.
CCc1c(C(=O)N2CCOCC2)csc1C	.	91.2	.	97.8	.	.
Fc1ccc(-c2nnc(-n3nnc4ccccc43)c3ccccc23)cc1	.	.	.	.	57.8	.
CCOC(=O)C1=C(C)N(c2ccccc2)C(=O)C1CC(=O)O (stereo unspecified)	.	.	.	.	.	.
CCOC(=O)N1CCN(S(=O)(=O)c2ccc(C(=O)Nc3nc4ccccc4s3)cc2)CC1	280[fluorescence artefact?]	.	.	.	.	.
O=C(NCc1ccco1)c1ccc(=O)[nH]n1	.	.	66.6[fluorescence artefact?]	.	.	.
c1ccc(-n2nnc3cnccc32)cc1	.	/	.	/	.	/
O=C(NCC(c1cccnc1)N1CCOCC1)c1ccc2c(c1)OCO2 (stereo unspecified)	.	.	.	36	.	.
CC1CCN(Cc2ccc(NC(=O)C3CCN(c4nnc(-n5cccc5)s4)CC3)cc2)CC1	.	/	72[fluorescence artefact?]	/	85[fluorescence artefact?]	/
COc1ccc(-c2nnc(-c3cccnc3)o2)cc1	.	.	.	.	.	.
Cn1c(C(=O)NCCCN2CCc3ccccc3C2)cc2c(=O)n(C)c3ccccc3c21	.	.	.	.	.	.
CC(=O)N1C(C(=O)O)CSC1c1cccc(C)c1 (stereo unspecified)	.	.	.	36	.	.
CCOc1ccc(OCC)c(NC(=O)C2CCCN2S(=O)(=O)c2cccc3cccnc23)c1 (stereo unspecified)	.	.	.	.	.	.
COc1ccc(OC)c(NC(=O)c2cc3ccccc3o2)c1	.	.	.	.	.	.
N#Cc1c(N)nc(SCC(=O)C23CC4CC(CC(C4)C2)C3)c(C#N)c1-c1ccc(Cl)cc1	478.8[fluorescence artefact?]	.	.	.	.	.
Nc1c(C(=O)c2ccc(Br)s2)oc2ccccc12	.	.	.	.	.	.
CCCc1n[nH]c2c1/C(=N\O)CCC2	.	.	.	.	.	.
CCOC(=O)c1cc(C#N)c(SCc2ccc(C#N)cc2)nc1C	252[fluorescence artefact?]	.	66[fluorescence artefact?]	.	72[fluorescence artefact?]	.
Cc1cccc(NC(=O)c2cnc3n(c2=O)CCS3)c1	.	.	.	.	.	.
COCCn1nnnc1C(C(C)C)N1CCN(C(=O)c2ccco2)CC1 (stereo unspecified)	.	87.7	.	.	.	.
CNC(=O)C1CC(=O)N(c2ccc(C)cc2)C1 (stereo unspecified)	.	.	.	.	.	.
Cc1nnc(SCCn2c(N3CCN(c4ccccc4)CC3)nc3c2c(=O)n(C)c(=O)n3C)s1	.	/	.	/	.	/
CC1N(C)c2cccc3cccc(c23)N1C	.	.	83.3[fluorescence artefact?]	.	50.9[fluorescence artefact?]	.
Cc1cc(NC(=O)c2oc3ccccc3c2C)ccc1-n1cnnn1	.	.	50[fluorescence artefact?]	.	65[fluorescence artefact?]	.
SMILES	ERa SRC1 pot	HUVEC tox IL1B	ERb coact inh	NFkB transloc inh	ERa coact inh	NFkB transloc pot
Cc1cc(NS(=O)(=O)c2ccc(NC(=O)CCCOc3ccccc3)cc2)no1	.	.	.	.	.	45
CCOc1ccc(/C=c2\sc3nc(-c4ccco4)nn3c2=O)cc1OCC	.	.	.	.	55.4	.
CCOC(=O)c1cnc(SCC(=O)Nc2ccc(N3CCOCC3)c(Cl)c2)nc1N	.	.	.	.	.	.
CCn1c(CSc2nnc(-c3cccnc3)n2-c2ccccc2C)nc2cc(C(=O)O)ccc21	253.5	.	.	.	.	.
CC1=C(C(N)=O)C(c2ccccn2)n2nc(-c3ccccc3Cl)nc2N1 (stereo unspecified)	.	.	.	36	.	.
Cc1ccc(C(C(=O)NC2CCCC2)N(Cc2cccs2)C(=O)c2csnn2)o1 (stereo unspecified)	.	.	.	.	.	.
O=S(=O)(NCCc1ccncc1)c1cc(Br)ccc1F	.	91.5	.	.	.	.
CC(C)Cn1c(-c2cccs2)nc2ccccc21	.	.	57	.	.	.
COc1nc(C)ccc1-c1noc(-c2ccncc2)n1	.	.	.	.	.	.
CC(=O)Nc1nc2c(c3c1c(=O)oc1ccccc13)CCCC2	.	.	.	.	.	.
CC12CN(S(=O)(=O)c3ccccc3)CC(C)(CN(S(=O)(=O)c3ccccc3)C1)C2	.	.	.	.	.	.
CCCCOC(=O)C1Cc2ccccc2C(=O)O1 (stereo unspecified)	.	.	.	.	.	.
O=C(Cn1cnc2c(cnn2-c2ccc(F)cc2)c1=O)NCC1CCCO1 (stereo unspecified)	200	/	.	/	.	/
O=C(NC1CCCCC1)C(c1ccccc1)N(C(=O)Cc1ccsc1)c1ccccc1 (stereo unspecified)	/	.	/	.	/	.
CCn1c(=O)cc(OCC(=O)N2CCc3ccccc32)c2ccccc21	211.6[fluorescence artefact?]	/	.	/	.	/
c1cncc(-c2nn[nH]n2)c1	.	.	63.0[fluorescence artefact?]	.	.	.
O=Cc1cc2ccccc2nc1SCc1ccc(Cl)cc1	/	.	/	.	/	.
Cc1ccc(Oc2ccc(-c3nc(N)nc(N)n3)cc2)cc1	.	86.0	.	97.4	.	.
Cc1ccc(Nc2ccccc2)cc1	.	.	.	.	.	.
C=CCn1c(Cc2csc(N)n2)nnc1SCC(=O)OCC	.	.	.	.	.	.
N#C/C(=C(/O)CSc1nnc(Cc2cccs2)n1C1CCCCC1)c1nc2ccccc2[nH]1	.	/	.	/	76.8[fluorescence artefact?]	/
COc1cc(/C=N/N(C)c2ccccc2)cc(Cl)c1O	.	.	.	.	.	.
Cc1ccc(-c2nn3c(C)nnc3s2)cc1NC(=O)CSc1ccc(Cl)cc1	.	.	.	.	.	63.3
CCOC(=O)c1oc2ccc(CNC(C)(C)C)c(Cl)c2c1C	.	.	.	.	.	.
CCc1nc2oc3cc(OC)ccc3c(=O)c2c(=O)n1-c1ccccc1	.	.	.	.	.	.
SMILES	ERa SRC1 pot	HUVEC tox IL1B	ERb coact inh	NFkB transloc inh	ERa coact inh	NFkB transloc pot
CC1CN(c2ccc(S(=O)(=O)N3CCOCC3)cn2)CC(C)O1 (stereo unspecified)	.	.	.	40	.	.
CCOc1cc2c(cc1OCC)C(c1cc(OC)c(O)c(OC)c1)NCC2 (stereo unspecified)	.	/	.	/	.	/
CCc1nc2ccccc2c(C(=O)OCc2nnc(-c3ccccc3)o2)c1C	/	.	/	.	/	.
CCCCc1cc2c(c(NC(C)=O)n1)c(=O)oc1ccccc12	269.9[fluorescence artefact?]	.	.	.	.	.
O=C(Cn1nnc(-c2cccs2)n1)N1c2ccccc2Sc2ccc(C(F)(F)F)cc21	.	.	.	.	.	.
Cc1ccc(C2C(=O)N(C3CCC(C)CC3)CC(=O)N2C2CCCC2)cc1 (stereo unspecified)	.	/	.	/	.	/
Cc1cc(C)c(C(=O)CC2(O)C(=O)Nc3ccccc32)cc1C (stereo unspecified)	.	.	.	.	.	.
COc1ccc2o/c(=N\O)c(C(=O)Nc3ccccc3OC)cc2c1	.	76	.	.	.	.
